# Data from paper PMC7862700, “An all-to-all approach to the identification of sequence-specific readers for epigenetic DNA modifications on cytosine”.
# What was measured:
# Assay in all cases: DAPPL (digital affinity profiling via proximity ligation, sequencing); 10 mM Tris-HCl pH 7.5, 50 mM NaCl, 1 mM DTT, 4% glycerol, room temperature, 30 min; GST-TFs on glutathione beads, 16-mer random dsDNA library, 0.1% formaldehyde crosslink after washing; high values mean tight binding
# [1] = biological target: T1, FLI1 (Homo sapiens, UniProt Q01543 1-452); conditions: protein: recombinant; tags: N-terminal GST; dsDNA, one strand shown
# T1 sequence: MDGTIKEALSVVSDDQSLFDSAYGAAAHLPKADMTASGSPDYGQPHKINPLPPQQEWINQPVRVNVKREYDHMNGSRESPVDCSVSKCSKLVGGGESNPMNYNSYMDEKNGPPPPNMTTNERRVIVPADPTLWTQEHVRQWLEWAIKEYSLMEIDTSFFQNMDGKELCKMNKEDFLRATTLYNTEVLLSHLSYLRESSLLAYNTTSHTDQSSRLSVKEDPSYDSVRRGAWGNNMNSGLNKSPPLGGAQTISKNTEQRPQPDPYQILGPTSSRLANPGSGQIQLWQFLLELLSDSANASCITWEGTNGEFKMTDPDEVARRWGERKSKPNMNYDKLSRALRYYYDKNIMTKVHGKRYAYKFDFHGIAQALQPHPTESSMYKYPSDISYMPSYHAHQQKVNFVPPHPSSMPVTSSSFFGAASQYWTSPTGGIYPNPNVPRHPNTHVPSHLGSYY
# How it was run: (§1)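 After expression in yeast as GST fusions, human transcription factors were bound to glutathione beads, DNA-barcoded and mixed with a tag-only sample. The pools were incubated with 200 nmole of a 16-mer random double-stranded DNA library in Tris/NaCl/DTT/glycerol buffer (30 min, room temperature), washed and crosslinked with 0.1% formaldehyde. Proximity ligation with BsaI/T4 ligase ran for 1 h at 37 °C, before PCR amplification and sequencing on an Illumina NextSeq500. Binding signal is a hexamer's read frequency for a factor divided by its frequency for the tag-only sample.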
# [2] = biological target: T2, GABPA (Homo sapiens, UniProt Q06546 1-454); conditions: protein: recombinant; tags: N-terminal GST; dsDNA, one strand shown
# T2 sequence: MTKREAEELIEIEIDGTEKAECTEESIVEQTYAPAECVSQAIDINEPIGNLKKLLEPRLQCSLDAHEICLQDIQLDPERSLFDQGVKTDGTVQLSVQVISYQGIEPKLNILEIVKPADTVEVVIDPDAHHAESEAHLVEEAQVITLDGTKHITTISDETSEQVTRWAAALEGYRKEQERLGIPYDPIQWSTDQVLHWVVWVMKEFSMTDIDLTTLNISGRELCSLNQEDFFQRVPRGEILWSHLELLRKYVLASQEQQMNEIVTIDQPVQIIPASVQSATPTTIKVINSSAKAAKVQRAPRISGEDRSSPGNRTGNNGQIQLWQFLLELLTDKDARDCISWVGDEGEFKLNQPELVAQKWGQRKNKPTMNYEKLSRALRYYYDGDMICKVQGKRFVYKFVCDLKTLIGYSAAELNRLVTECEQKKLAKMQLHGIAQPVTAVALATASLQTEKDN
# How it was run: as §1
# [3] = biological target: T3, ERG (Homo sapiens, UniProt P11308 1-479); conditions: protein: recombinant; tags: N-terminal GST; dsDNA, one strand shown
# T3 sequence: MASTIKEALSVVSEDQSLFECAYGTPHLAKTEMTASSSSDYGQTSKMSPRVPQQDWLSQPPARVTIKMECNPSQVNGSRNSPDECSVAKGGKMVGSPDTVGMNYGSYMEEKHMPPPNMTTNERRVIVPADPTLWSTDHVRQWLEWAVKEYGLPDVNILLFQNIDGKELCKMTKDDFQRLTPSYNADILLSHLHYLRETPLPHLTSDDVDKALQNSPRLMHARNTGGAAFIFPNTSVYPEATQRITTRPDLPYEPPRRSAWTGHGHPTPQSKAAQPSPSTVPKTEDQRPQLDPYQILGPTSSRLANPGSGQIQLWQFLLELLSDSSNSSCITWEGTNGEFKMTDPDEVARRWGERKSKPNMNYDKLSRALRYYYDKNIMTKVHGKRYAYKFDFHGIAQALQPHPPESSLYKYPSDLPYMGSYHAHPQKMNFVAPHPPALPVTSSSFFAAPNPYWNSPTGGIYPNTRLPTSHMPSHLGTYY
# How it was run: as §1
# [4] = biological target: ELF1 (Homo sapiens, UniProt P32519 1-619); conditions: protein: recombinant; tags: N-terminal GST; dsDNA, one strand shown
# Sequence of ELF1 (P32519 whole entry): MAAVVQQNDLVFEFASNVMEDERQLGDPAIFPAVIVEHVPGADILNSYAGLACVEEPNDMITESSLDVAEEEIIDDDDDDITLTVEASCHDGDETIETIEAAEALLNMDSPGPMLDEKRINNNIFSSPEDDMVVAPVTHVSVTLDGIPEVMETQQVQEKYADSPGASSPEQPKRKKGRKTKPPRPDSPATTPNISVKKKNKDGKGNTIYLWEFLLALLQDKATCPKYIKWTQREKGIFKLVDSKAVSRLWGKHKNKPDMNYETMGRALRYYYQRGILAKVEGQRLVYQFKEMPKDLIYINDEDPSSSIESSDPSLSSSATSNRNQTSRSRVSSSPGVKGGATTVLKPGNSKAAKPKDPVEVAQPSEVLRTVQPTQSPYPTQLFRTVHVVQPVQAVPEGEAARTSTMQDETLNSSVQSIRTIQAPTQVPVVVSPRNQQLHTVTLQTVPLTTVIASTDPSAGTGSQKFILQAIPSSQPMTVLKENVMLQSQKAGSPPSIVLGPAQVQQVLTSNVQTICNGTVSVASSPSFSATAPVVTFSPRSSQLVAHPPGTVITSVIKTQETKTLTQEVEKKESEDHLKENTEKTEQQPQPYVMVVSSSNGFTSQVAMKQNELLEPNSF
# How it was run: as §1
# [5] = biological target: T4, EHF (Homo sapiens, UniProt Q9NZC4 1-300); conditions: protein: recombinant; tags: N-terminal GST; dsDNA, one strand shown
# T4 sequence: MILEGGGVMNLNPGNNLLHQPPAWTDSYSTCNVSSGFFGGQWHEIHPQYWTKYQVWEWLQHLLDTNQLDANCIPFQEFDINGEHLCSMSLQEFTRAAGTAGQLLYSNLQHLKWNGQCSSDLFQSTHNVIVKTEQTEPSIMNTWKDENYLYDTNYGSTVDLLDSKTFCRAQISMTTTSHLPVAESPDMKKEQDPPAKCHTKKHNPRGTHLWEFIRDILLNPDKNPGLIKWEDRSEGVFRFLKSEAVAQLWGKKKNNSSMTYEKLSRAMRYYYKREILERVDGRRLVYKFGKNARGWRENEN
# How it was run: as §1
# [6] = biological target: SPI1 (Homo sapiens, UniProt P17947 1-270); conditions: protein: recombinant; tags: N-terminal GST; dsDNA, one strand shown
# How it was run: as §1
# [7] = biological target: SPIB (Homo sapiens, UniProt Q01892 1-262); conditions: protein: recombinant; tags: N-terminal GST; dsDNA, one strand shown
# Sequence of SPIB (Q01892 whole entry): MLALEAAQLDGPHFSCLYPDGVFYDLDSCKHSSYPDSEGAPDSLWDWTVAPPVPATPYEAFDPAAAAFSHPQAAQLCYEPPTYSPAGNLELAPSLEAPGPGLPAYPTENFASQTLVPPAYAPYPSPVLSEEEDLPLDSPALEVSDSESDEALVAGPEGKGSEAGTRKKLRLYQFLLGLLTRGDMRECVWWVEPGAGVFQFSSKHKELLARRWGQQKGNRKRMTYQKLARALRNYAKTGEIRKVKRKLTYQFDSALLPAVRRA
# How it was run: as §1
# [8] = biological target: T5, FEV (Homo sapiens, UniProt Q99581 1-238); conditions: protein: recombinant; tags: N-terminal GST; dsDNA, one strand shown
# T5 sequence: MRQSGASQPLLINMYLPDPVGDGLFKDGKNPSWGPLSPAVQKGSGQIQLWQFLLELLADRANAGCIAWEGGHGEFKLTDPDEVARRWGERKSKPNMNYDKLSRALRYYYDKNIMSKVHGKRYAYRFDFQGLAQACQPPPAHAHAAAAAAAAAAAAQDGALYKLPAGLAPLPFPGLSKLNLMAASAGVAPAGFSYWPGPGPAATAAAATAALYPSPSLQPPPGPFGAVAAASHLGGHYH
# How it was run: as §1
# [9] = biological target: ETV5 (Homo sapiens, UniProt P41161 1-510); conditions: protein: recombinant; tags: N-terminal GST; dsDNA, one strand shown
# Sequence of ETV5 (P41161 whole entry): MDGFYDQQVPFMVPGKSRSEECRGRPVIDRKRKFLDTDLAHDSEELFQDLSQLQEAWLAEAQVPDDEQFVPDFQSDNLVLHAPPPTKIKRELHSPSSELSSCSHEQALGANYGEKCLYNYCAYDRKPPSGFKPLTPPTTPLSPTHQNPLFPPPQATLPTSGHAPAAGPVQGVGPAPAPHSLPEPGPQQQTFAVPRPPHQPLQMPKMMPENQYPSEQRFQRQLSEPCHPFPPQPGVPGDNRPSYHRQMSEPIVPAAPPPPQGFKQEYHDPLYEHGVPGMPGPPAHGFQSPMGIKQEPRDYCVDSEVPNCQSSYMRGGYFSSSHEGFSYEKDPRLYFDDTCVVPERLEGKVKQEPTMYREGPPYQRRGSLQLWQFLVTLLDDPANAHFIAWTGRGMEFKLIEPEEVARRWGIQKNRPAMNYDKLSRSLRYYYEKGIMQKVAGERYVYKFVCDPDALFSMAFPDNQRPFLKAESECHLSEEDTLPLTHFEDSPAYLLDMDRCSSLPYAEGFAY
# How it was run: as §1
# [10] = biological target: HSF1 (Homo sapiens, UniProt Q00613 1-529); conditions: protein: recombinant; tags: N-terminal GST; chain copies: 3; dsDNA, one strand shown
# Sequence of HSF1 (Q00613 whole entry): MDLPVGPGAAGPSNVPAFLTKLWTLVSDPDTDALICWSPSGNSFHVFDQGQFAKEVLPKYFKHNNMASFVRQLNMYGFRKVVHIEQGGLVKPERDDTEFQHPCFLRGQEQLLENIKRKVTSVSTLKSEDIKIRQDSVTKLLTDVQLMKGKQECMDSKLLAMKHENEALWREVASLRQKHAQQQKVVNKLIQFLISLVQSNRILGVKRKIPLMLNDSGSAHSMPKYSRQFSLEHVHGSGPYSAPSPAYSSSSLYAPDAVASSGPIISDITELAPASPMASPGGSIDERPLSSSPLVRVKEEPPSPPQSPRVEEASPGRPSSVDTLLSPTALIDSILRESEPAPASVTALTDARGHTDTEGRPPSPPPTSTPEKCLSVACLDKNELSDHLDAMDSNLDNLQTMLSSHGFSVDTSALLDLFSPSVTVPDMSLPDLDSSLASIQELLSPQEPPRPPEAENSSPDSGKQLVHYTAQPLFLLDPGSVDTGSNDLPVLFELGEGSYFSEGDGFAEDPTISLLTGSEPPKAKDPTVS
# How it was run: as §1
# [11] = biological target: T6, SPIC (Homo sapiens, UniProt Q8N5J4 1-248); conditions: protein: recombinant; tags: N-terminal GST; dsDNA, one strand shown
# T6 sequence: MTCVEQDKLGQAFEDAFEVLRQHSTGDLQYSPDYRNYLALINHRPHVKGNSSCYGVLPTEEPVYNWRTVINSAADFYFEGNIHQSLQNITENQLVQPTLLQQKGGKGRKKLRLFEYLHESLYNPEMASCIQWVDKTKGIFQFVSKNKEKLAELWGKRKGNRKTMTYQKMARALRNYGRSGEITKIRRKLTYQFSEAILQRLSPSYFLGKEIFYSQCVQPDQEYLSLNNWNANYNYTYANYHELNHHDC
# How it was run: as §1
# [12] = biological target: ELF4 (Homo sapiens, UniProt Q99607 1-663); conditions: protein: recombinant; tags: N-terminal GST; dsDNA, one strand shown
# Sequence of ELF4 (Q99607 whole entry): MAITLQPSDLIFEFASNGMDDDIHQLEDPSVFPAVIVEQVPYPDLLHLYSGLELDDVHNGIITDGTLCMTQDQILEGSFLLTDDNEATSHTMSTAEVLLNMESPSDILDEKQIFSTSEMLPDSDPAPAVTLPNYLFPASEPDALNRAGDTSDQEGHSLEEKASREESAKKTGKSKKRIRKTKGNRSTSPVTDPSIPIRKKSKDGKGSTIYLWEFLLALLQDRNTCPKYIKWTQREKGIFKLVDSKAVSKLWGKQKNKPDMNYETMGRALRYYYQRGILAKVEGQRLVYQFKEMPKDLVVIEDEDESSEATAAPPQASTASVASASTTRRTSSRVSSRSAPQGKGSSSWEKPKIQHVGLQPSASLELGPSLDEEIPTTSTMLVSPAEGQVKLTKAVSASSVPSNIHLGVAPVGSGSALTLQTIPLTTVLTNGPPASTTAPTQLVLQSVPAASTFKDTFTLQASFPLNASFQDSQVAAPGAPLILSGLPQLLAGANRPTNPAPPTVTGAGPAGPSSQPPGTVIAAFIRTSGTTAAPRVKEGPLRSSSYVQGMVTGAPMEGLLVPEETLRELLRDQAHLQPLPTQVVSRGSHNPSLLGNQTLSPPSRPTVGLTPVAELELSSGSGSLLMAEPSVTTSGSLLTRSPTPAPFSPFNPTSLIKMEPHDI
# How it was run: as §1
# [13] = biological target: T7, ELK4 (Homo sapiens, UniProt P28324-2 1-405); conditions: protein: recombinant; tags: N-terminal GST; dsDNA, one strand shown
# T7 sequence: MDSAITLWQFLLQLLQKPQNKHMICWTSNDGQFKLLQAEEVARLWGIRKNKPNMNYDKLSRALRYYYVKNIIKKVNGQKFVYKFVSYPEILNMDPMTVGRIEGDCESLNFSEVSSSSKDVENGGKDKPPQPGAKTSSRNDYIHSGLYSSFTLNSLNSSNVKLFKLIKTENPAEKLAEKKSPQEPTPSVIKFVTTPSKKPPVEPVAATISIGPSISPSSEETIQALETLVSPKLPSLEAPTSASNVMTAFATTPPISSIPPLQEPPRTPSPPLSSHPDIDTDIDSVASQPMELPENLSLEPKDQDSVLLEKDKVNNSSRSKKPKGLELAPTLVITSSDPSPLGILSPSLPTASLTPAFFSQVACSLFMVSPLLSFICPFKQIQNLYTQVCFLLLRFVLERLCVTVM
# How it was run: as §1
# [14] = biological target: T8, ETV2 (Homo sapiens, UniProt O00321 1-342); conditions: protein: recombinant; tags: N-terminal GST; dsDNA, one strand shown
# T8 sequence: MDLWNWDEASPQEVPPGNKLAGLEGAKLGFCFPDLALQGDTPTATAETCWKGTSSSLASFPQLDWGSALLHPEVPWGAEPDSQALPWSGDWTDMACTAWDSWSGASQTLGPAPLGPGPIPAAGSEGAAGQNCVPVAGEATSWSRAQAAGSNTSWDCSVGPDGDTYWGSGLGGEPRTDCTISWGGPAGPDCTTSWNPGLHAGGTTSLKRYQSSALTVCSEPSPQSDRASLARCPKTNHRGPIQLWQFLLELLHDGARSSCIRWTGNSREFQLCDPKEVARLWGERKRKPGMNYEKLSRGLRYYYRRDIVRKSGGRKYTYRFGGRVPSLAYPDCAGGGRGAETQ
# How it was run: as §1
# [15] = biological target: T9, ELF3 (Homo sapiens, UniProt P78545 1-371); conditions: protein: recombinant; tags: N-terminal GST; dsDNA, one strand shown
# T9 sequence: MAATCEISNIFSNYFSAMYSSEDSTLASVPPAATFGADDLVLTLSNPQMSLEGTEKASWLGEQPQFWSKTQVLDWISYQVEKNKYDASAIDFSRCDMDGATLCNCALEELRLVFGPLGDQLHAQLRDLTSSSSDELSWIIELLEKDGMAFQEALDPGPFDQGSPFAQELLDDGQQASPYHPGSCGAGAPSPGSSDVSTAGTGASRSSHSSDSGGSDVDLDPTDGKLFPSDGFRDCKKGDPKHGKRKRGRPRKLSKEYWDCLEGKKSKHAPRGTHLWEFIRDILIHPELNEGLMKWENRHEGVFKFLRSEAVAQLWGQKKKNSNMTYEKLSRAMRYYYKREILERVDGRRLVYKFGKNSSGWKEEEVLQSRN
# How it was run: as §1
# [16] = biological target: ETV1 (Homo sapiens, UniProt P50549 1-477); conditions: protein: recombinant; tags: N-terminal GST; dsDNA, one strand shown
# Sequence of ETV1 (P50549 whole entry): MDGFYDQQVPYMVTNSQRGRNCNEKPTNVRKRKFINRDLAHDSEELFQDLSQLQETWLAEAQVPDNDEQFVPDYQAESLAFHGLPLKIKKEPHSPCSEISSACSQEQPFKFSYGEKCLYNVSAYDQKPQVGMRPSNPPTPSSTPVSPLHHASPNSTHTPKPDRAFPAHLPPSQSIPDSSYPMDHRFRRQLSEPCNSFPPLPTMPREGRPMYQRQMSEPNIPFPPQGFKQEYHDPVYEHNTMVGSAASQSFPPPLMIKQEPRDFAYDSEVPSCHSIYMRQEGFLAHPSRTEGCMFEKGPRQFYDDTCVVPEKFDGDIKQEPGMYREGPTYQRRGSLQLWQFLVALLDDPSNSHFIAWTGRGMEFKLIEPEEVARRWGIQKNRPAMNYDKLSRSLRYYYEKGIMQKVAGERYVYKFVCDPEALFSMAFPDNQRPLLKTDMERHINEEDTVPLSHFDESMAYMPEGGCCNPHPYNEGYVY
# How it was run: as §1
sequence,measurement,setting,value
CTCGGT,binding signal,[1],"1.12 fold enrichment (6-mer frequency, TF over GST control)"
same,binding signal,[2],"1.09 fold enrichment (6-mer frequency, TF over GST control)"
same,binding signal,[3],"1.04 fold enrichment (6-mer frequency, TF over GST control)"
same,binding signal,[4],"1.17 fold enrichment (6-mer frequency, TF over GST control)"
same,binding signal,[5],"1.07 fold enrichment (6-mer frequency, TF over GST control)"
same,binding signal,[6],"1.1 fold enrichment (6-mer frequency, TF over GST control)"
same,binding signal,[7],"1.21 fold enrichment (6-mer frequency, TF over GST control)"
same,binding signal,[8],"1.01 fold enrichment (6-mer frequency, TF over GST control)"
same,binding signal,[9],"1.1 fold enrichment (6-mer frequency, TF over GST control)"
same,binding signal,[10],"1.04 fold enrichment (6-mer frequency, TF over GST control)"
same,binding signal,[11],"1.06 fold enrichment (6-mer frequency, TF over GST control)"
same,binding signal,[12],"1.09 fold enrichment (6-mer frequency, TF over GST control)"
same,binding signal,[13],"1.12 fold enrichment (6-mer frequency, TF over GST control)"
same,binding signal,[14],"1.19 fold enrichment (6-mer frequency, TF over GST control)"
same,binding signal,[15],"1.16 fold enrichment (6-mer frequency, TF over GST control)"
same,binding signal,[16],"1.15 fold enrichment (6-mer frequency, TF over GST control)"
